Potency data for 26 compounds are collected here from PubChem BioAssay (Tox21).

Where “and” joins values, the source holds several entries; their conditions need not be identical. Equal values may be shown once. Results filed as inconclusive are left out. Calls of active or inactive are those of the source. Unless noted, the call rests on the fitted dose curve; in most records, active means well fitted curve in the direction sought with a large enough effect in the repeat runs; inconclusive means weak or mixed curves; inactive means no such curve, though single readings can be large; an effect the other way counts as inactive or inconclusive.

Assay [1] in a line: qHTS assay to identify aromatase inhibitors - cell viability counter screen (AID 743084).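 Further: cells stimulated with testosterone during compound exposure; nearly all actives have a fitted effect of over 55% in size.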 Further: potency means the concentration at half of the fitted maximal effect.
Assay [2] addresses Aryl hydrocarbon receptor (Homo sapiens) (UniProt P35869). Nature of the assay: qHTS assay to identify small molecule that activate the aryl hydrocarbon receptor (AhR) signaling pathway (AID 743085). Further: nearly all actives have a fitted effect of over 15% in size. Further: potency means the concentration at half of the fitted maximal effect.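 On activation: HG2L7.5c1 human HepG2 liver cells with stably integrated DRE-driven firefly reporter; series mostly up to about 70 µM.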 A digest of the protocol: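 A multiplexed format paired cell viability (CellTiter-Fluor fluorescence) with AhR-dependent luciferase output (ONE-Glo luminescence) in the same wells of HepG2 DRE-luc cells after 24 h compound exposure at 37C.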

Assay [3] can be described thus: qHTS assay to identify small molecule that activate the aryl hydrocarbon receptor (AhR) signaling pathway - cell viability counter screen (AID 743086).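 Further: HepG2 liver cells carrying the AhR DRE luciferase reporter; series mostly up to about 70 µM; nearly all actives have a fitted effect of over 45% in size.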 Put shortly: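 HepG2-AhR-luc (HG2L7.5c1) cells, 4000/well, treated 24 h at 37 C with compound; viability measured as CellTiter-Fluor fluorescence after 30 min in the same wells as the luciferase read.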
Assay [4] deals with Peroxisome proliferator-activated receptor gamma (Homo sapiens) (UniProt P37231). The assay can be described thus: qHTS assay to identify small molecule antagonists of the peroxisome proliferator-activated receptor gamma (PPARg) signaling pathway (AID 743191; calls by dose curve; further: nearly all actives have a fitted effect of over 30% in size; further: potency means the concentration at half of the fitted maximal effect). Put shortly:
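GeneBLAzer PPARg UAS-bla HEK293H cells, 5 h post-plating, exposed to compounds 17 h at 37C. LiveBLAzer B/G FRET substrate added for 1 h at room temperature; beta-lactamase reporter read by fluorescence intensity.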

A short description of assay [5]: qHTS assay to identify small molecule antagonists of the peroxisome proliferator-activated receptor gamma (PPARg) signaling pathway - cell viability counter screen (AID 743194). Further: nearly all actives have a fitted effect of over 55% in size. Further: potency means the concentration at half of the fitted maximal effect. Particulars: Potency: co-treated with 50 nM rosiglitazone unless noted. A digest of the protocol: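 Cytotoxicity counter screen in PPARg-bla HEK293H cells, same wells as reporter assay. Compounds plus 50 nM rosiglitazone (final) for 17 h at 37 C, then viability read by CellTiter-Glo luminescence.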

Assay [6] is described as follows: qHTS assay for small molecule agonists of the antioxidant response element (ARE) signaling pathway - cell viability counter screen (AID 743203; calls by dose curve; further: nearly all actives have a fitted effect of over 55% in size). A digest of the protocol:
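Compounds in DMSO were pinned onto ARE-bla HepG2 cells plated 5 hrs earlier at 2,000 cells/well. Sixteen hours later at 37C/5% CO2, CellTiter-Glo was added and luminescence measured after 30 min at room temperature.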

The nature of assay [7]: qHTS assay for small molecule activators of the heat shock response signaling pathway - cell viability counter screen (AID 743209). Further: nearly all actives have a fitted effect of over 50% in size. Further: potency means the concentration at half of the fitted maximal effect. Put shortly: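 Counter screen for cytotoxicity in HeLa HSE-bla reporter cells. Treatment was 5 h at 37 C; viability was detected by luminescent ATP assay (CellTiter-Glo) in the same wells as the beta-lactamase read.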
Assay [8] can be described thus: qHTS assay for small molecule activators of the heat shock response signaling pathway (AID 743210; active means well fitted activation curve with a large enough effect in the signal ratio in the repeat runs, with a control signal flat, not every such curve was filed as active; the % refers to the signal ratio;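 further: HeLa cells with beta-lactamase reporter driven by heat shock elements; series mostly up to about 63 µM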). A digest of the protocol: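 Quantitative high-throughput format using an engineered HeLa line in which heat shock response elements drive beta-lactamase; after 5 h with compound, cells received a B/G FRET substrate and fluorescence was read.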
Assay [9] in a line: qHTS assay for small molecule agonists of the antioxidant response element (ARE) signaling pathway (AID 743202; active means well fitted activation curve with a large enough effect in the signal ratio in the repeat runs, not every such curve was filed as active; the % refers to the signal ratio; further: potency means the concentration at half of the fitted maximal effect). A digest of the protocol: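 Agonist mode reporter screen: HepG2 cells with ARE-controlled beta-lactamase are incubated with test compounds for 16 h at 37 C, and beta-lactamase activity is measured as fluorescence of cleaved B/G FRET substrate.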
For assay [10], the target named is Peroxisome proliferator-activated receptor gamma (Homo sapiens) (UniProt P37231). The assay can be described thus: qHTS assay to identify small molecule agonists of the peroxisome proliferator-activated receptor gamma (PPARg) signaling pathway (AID 743094; active means well fitted activation curve with a large enough effect in the signal ratio in the repeat runs, not every such curve was filed as active; the % refers to the signal ratio; further: potency means the concentration at half of the fitted maximal effect). A digest of the protocol: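 Following 5 h plating at 37C, PPARg-bla HEK293H cells receive compound or DMSO for 17 h; fluorescence intensity is recorded after LiveBLAzer B/G loading for 1 h at room temperature.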
Sequence of Peroxisome proliferator-activated receptor gamma (Homo sapiens) (P37231 whole entry, looked up): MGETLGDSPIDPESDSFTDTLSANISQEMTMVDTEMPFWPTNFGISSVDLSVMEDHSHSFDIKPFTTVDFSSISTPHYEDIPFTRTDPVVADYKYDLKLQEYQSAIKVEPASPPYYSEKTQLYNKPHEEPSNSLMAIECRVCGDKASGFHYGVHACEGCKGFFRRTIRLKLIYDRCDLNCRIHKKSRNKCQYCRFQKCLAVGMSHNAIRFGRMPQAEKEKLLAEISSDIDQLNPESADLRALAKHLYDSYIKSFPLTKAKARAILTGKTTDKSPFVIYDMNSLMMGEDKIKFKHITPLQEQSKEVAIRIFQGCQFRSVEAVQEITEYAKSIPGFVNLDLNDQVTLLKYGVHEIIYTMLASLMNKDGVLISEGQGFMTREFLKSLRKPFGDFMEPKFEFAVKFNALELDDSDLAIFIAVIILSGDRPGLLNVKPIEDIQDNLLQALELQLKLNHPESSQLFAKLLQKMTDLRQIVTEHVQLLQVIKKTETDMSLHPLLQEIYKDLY

Sequence of Aryl hydrocarbon receptor (Homo sapiens) (P35869 whole entry, looked up): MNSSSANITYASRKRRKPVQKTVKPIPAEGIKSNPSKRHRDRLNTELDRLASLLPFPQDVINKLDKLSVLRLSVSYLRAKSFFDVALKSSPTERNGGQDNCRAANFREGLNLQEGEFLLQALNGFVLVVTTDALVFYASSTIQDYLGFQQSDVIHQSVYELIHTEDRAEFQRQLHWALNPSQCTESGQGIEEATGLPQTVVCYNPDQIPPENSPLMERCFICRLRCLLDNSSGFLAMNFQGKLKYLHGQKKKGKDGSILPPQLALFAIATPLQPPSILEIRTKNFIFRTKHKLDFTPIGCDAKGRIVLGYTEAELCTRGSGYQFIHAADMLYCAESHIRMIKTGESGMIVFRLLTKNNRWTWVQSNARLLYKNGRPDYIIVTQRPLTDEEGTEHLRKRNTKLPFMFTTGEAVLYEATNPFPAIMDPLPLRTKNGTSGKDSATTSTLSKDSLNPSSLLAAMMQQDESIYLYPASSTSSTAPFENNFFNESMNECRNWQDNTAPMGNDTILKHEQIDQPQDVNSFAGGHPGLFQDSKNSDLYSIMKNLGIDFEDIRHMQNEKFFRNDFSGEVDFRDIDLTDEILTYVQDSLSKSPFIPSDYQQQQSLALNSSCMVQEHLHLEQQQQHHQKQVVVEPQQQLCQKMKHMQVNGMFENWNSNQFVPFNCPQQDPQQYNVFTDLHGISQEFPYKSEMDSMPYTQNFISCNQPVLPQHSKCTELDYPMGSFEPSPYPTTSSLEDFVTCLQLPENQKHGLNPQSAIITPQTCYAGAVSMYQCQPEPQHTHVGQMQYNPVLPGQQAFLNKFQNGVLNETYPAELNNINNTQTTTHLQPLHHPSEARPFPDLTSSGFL

On to `C[C@]12CCC(=O)C(O)=C1CC[C@@H]1[C@@H]2CC[C@]2(C)C(=O)CC[C@@H]12`, for which the Potency result in assay [1], in [2], in assay [3], in assay [4], in assay [5] and in [6] was “inactive” in each case. Also, the Potency entry in [7] and in assay [8] was “inactive” in each case.
With `COc1ccc(C=O)cc1`, the Potency entry in assay [1], in assay [2], in assay [3], in assay [4], in assay [5] and in [6] was “inactive” throughout. Further, the Potency result in assay [7] and in assay [8] was “inactive” each time.
On to `O=[N+]([O-])c1cccc2ccccc12`, for which the Potency entry in [1], in assay [2], in assay [3], in assay [4], in assay [5] and in assay [6] was “inactive” in each case. Further, the Potency result in assay [7] and in [8] was “inactive” throughout.
As to `CCOc1cc(Oc2ccc(C(F)(F)F)cc2Cl)ccc1[N+](=O)[O-]`, the Potency entry in assay [1], in [2], in assay [3], in assay [4], in assay [5] and in assay [6] was “inactive” in each case. Besides, the Potency result in assay [7] and in assay [8] was “inactive” throughout.
`CC(C)(C)c1ccccc1O`: the Potency result in assay [1], in assay [2], in assay [3], in [4], in assay [5] and in assay [6] was “inactive” in each case. Also, the Potency result in [7] and in assay [8] was “inactive” each time.
`CCCCCCCCCCCOC(=O)c1ccccc1C(=O)OCCCCCCCCCCC`: the Potency entry in [1], in assay [2], in assay [3], in [5], in [9] and in assay [6] was “inactive” in each case. In addition, the Potency result in [7] is “inactive”.
`Oc1c(Cl)c(Cl)c(Cl)c(Cl)c1Cl`: the Potency entry in [1], in [3], in assay [7] and in assay [8] was “inactive” in each case. The values for the Potency in assay [2] and in [4] were 3.37 µM (active) and 3.4 µM (active), respectively.
For the compound `NCc1cccnc1`, the Potency result in assay [1], in [2], in assay [3], in assay [5], in assay [9] and in [6] was “inactive” throughout. Also, the Potency entry in assay [7] and in [8] was “inactive” in each case.
As to `COC(=O)c1sccc1S(=O)(=O)NC(=O)Nc1nc(C)nc(OC)n1`, the Potency entry in assay [1], in assay [2], in assay [3], in assay [10], in assay [9] and in assay [6] was “inactive” in each case. Further, the Potency result in assay [7] and in assay [8] was “inactive” in each case.
As to `Nc1c(Cl)cc([N+](=O)[O-])cc1Cl`, the Potency result in assay [1], in [2], in [3], in assay [10], in assay [5] and in [6] was “inactive” each time. Also, the Potency entry in assay [7] and in [8] was “inactive” throughout.
For the compound `C=CCN(CC=C)C(=O)C(Cl)Cl`, the Potency entry in [1], in assay [2], in assay [3], in assay [4], in assay [5] and in assay [6] was “inactive” in each case. Moreover, the Potency entry in [7] and in assay [8] was “inactive” in each case.
In the case of `C#CCOS(=O)OC1CCCCC1Oc1ccc(C(C)(C)C)cc1` (centres undefined), the Potency in assay [1] was 21.7 µM (active) and 6.86 µM (active); in [5] it was 2.45 µM (active); in [9], 970 nM (active) and 1.72 µM (active). The Potency result in assay [2], in [3], in assay [6], in assay [7] and in assay [8] was “inactive” each time.
In the case of `Oc1cc(Cl)ccc1Cl`, the Potency result in assay [1], in assay [2], in assay [3], in [5], in assay [9] and in assay [6] was “inactive” in each case. Moreover, the Potency entry in assay [7] and in [8] was “inactive” in each case.
On to `C[C@]12CCC(=O)C[C@@H]1CC[C@@H]1[C@@H]2CC[C@]2(C)[C@@H](O)CC[C@@H]12`, for which the Potency entry in assay [1], in assay [2], in [3], in assay [5], in assay [6] and in assay [7] was “inactive” in each case. Besides, in assay [8], the Potency entry was “inactive”. The Potency in assay [9] was 27 µM (active).
For `c1nc[nH]n1`, the Potency entry in assay [1], in [2], in assay [3], in assay [4], in assay [5] and in [6] was “inactive” in each case. In addition, the Potency result in [7] and in [8] was “inactive” in each case.
For `O=P(O)(O)CCCl`, the Potency entry in assay [1], in assay [2], in [3], in [4], in [5] and in assay [6] was “inactive” each time. In addition, the Potency entry in [7] and in [8] was “inactive” in each case.
On to `Brc1ccc(Oc2cc(Br)c(Br)cc2Br)c(Br)c1`, for which the Potency result in assay [1], in assay [2], in [3], in [5], in [9] and in assay [7] was “inactive” in each case. Besides, in assay [8], the Potency entry is “inactive”.
Take `C#C[C@]1(O)CC[C@H]2[C@@H]3CCC4=CC(=O)CC[C@]4(C)[C@H]3CC[C@@]21C`: the Potency result in [1], in [2], in assay [3], in assay [5], in assay [9] and in assay [6] was “inactive” in each case. Also, the Potency result in assay [7] and in [8] was “inactive” each time.
`CC(O)CCO` (centres undefined): the Potency result in [1], in [2], in assay [3], in [5], in [9] and in assay [6] was “inactive” each time. Also, the Potency result in assay [7] and in assay [8] was “inactive” throughout.
Regarding `O=P(Oc1ccccc1)(Oc1ccccc1)Oc1ccccc1`, the Potency result in [1], in assay [2], in assay [3], in [10], in assay [9] and in assay [6] was “inactive” each time. For the same compound, the Potency entry in assay [7] and in assay [8] was “inactive” each time.
With `O=c1oc2ccccc2c(O)c1C(CC(O)c1ccc(-c2ccc(Br)cc2)cc1)c1ccccc1` (centres undefined), the Potency entry in assay [1], in assay [2], in assay [3] and in assay [6] was “inactive” in each case. The Potency was 601 nM (active) and 1.04 µM (active) in assay [10]; 41.3 µM (active) in [7].
Turning to `CC(C)=CC1C(C(=O)OCc2coc(Cc3ccccc3)c2)C1(C)C` (centres undefined), the Potency result in [1], in assay [2], in assay [3], in [5], in [6] and in assay [7] was “inactive” throughout.
With `Cc1c(COC(=O)[C@@H]2[C@H](/C=C(\Cl)C(F)(F)F)C2(C)C)cccc1-c1ccccc1`, the Potency entry in assay [1], in assay [2], in [3], in [5], in [9] and in assay [6] was “inactive” in each case. Besides, the Potency entry in assay [7] and in [8] was “inactive” in each case.
Turning to `CC(C)NC(C)C`, the Potency entry in assay [1], in assay [2], in assay [3], in [5], in assay [9] and in [6] was “inactive” each time. The Potency entry in [7] is “inactive”.
On to `Cc1cccc(N)c1N`, for which the Potency entry in assay [1], in assay [3], in [4], in assay [5], in [6] and in [7] was “inactive” in each case. The Potency entry in assay [8] was “inactive”. In assay [2], the Potency was 11.8 µM (active) and 43.3 µM (active).
For `Cc1ccc(OP(=O)(Oc2ccc(C)cc2)Oc2ccc(C)cc2)cc1`, the Potency entry in assay [1], in [2], in assay [3], in [5], in assay [9] and in assay [6] was “inactive” each time. Moreover, the Potency entry in assay [7] and in assay [8] was “inactive” throughout.
